In PubChem BioAssay (EPA / NIEHS) one finds AC50 and outcome data, which are given here for six molecules.

What all share (settings): mRNA level, 48 h; actives raise or lower the signal
Read-out in assay [1]: Cytochrome P450 3A7 (Homo sapiens) (UniProt P24462)
The assay can be described thus: LTEA_HepaRG_CYP3A7: Life Technologies and Expression Analysis (LTEA) Assay for CYP3A7 using HepaRG (AID 2283492). An outline of the steps: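 Human HepaRG liver cells, 48 h post-plating, switched to serum-free induction medium and exposed in duplicate for 48 h. Dosing: 100 uM top, half-log dilutions, 8 points, 0.5% DMSO vehicle. Read-out: CYP3A7 mRNA, gain or loss fitted against DMSO baseline.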

Read-out in another assay: CYP3A5 (gene 1577)
The assay can be described thus: LTEA_HepaRG_CYP3A5: Life Technologies and Expression Analysis (LTEA) Assay for CYP3A5 using HepaRG (AID 2283493). An outline of the steps: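 mRNA induction or loss of CYP3A5 assessed in HepaRG after 48 h dosing, 100 uM top concentration, duplicate wells; TaqMan qRT-PCR with ACTB, GAPDH, POLR2A normalization; 0.5% DMSO as negative control.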

Read-out in assay [2]: Fatty Acid-Binding Protein 1 (FABP1), FABP1 (gene 2168)
The assay can be described thus: LTEA_HepaRG_FABP1: Life Technologies and Expression Analysis (LTEA) Assay for Fatty Acid-Binding Protein 1 (FABP1) using HepaRG (AID 2283494). The method in brief:
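Differentiated human HepaRG cells exposed 48 h in serum-free induction medium to eight half-log concentrations up to 100 uM (0.5% DMSO), duplicate. FABP1 mRNA by qRT-PCR, normalised to ACTB, GAPDH, POLR2A; bidirectional fitting against DMSO.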

Read-out in assay [3]: Cytochrome P450 4A22 (Homo sapiens) (UniProt Q5TCH4)
The assay can be described thus: LTEA_HepaRG_CYP4A22: Life Technologies and Expression Analysis (LTEA) Assay for Cytochrome P450 4A22 (CYP4A22) using HepaRG (AID 2283495). The method in brief:
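Readout is CYP4A22 transcript induction or loss, quantified by qRT-PCR and normalized to ACTB, GAPDH and POLR2A. Human HepaRG cells receive test chemicals for 48 h at eight half-log concentrations from 100 uM in 0.5% DMSO.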

Read-out in assay [4]: Cytochrome P450 7A1 (Homo sapiens) (UniProt P22680)
In words: LTEA_HepaRG_CYP7A1: Life Technologies and Expression Analysis (LTEA) Assay for Cytochrome P450 7A1 (CYP7A1) using HepaRG (AID 2283496). An outline of the steps:
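Gene expression endpoint in human HepaRG liver cells treated for 48 h with test chemicals (up to 100 uM, 0.5% DMSO). Values come from bidirectional concentration-response fitting versus DMSO.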

Read-out in assay [5]: Glutamate-cysteine ligase catalytic (GCLC), GCLC (gene 2729)
The assay can be described thus: LTEA_HepaRG_GCLC: Life Technologies and Expression Analysis (LTEA) Assay for Glutamate-cysteine ligase catalytic (GCLC) using HepaRG (AID 2283498). An outline of the steps:
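Differentiated HepaRG cells exposed 48 h in serum-free induction medium, eight-point half-log series topping at 100 uM in 0.5% DMSO, duplicates. GCLC mRNA by qRT-PCR normalized to ACTB, GAPDH and POLR2A, fitted bidirectionally versus DMSO.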

Read-out in assay [6]: growth arrest and DNA damage 45 (GADD45G), GADD45G (gene 10912)
The assay can be described thus: LTEA_HepaRG_GADD45G: Life Technologies and Expression Analysis (LTEA) Assay for growth arrest and DNA damage 45 (GADD45G) using HepaRG (AID 2283499). The method in brief:
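Gain or loss of GADD45G mRNA, quantified by TaqMan qRT-PCR against three housekeeping genes, is fitted in both directions relative to 0.5% DMSO. Human HepaRG cultures receive test chemical for 48 h at up to 100 uM.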

Read-out in assay [7]: Glutamate-cysteine ligase regulatory (GCLM), GCLM (gene 2730)
The assay can be described thus: LTEA_HepaRG_GCLM: Life Technologies and Expression Analysis (LTEA) Assay for Glutamate-cysteine ligase regulatory (GCLM) using HepaRG (AID 2283500). The method in brief:
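Human liver HepaRG cultures receive test chemicals for 48 hours at up to 100 uM in 0.5% DMSO. GCLM expression is measured by qRT-PCR and analysed for increases or decreases against vehicle.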

Read-out in assay [8]: Glutathione S-transferase M3 (GSTM3), GSTM3 (gene 2947)
In words: LTEA_HepaRG_GSTM3: Life Technologies and Expression Analysis (LTEA) Assay for Glutathione S-transferase M3 (GSTM3) using HepaRG (AID 2283501). An outline of the steps: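 HepaRG, plated 48 h, then serum-free induction medium; test chemical 48 h, duplicate; 100 uM top, half-log x8, 0.5% DMSO. Read-out: GSTM3 mRNA (TaqMan qRT-PCR, Fluidigm array). Bidirectional fit vs DMSO.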

Read-out in assay [9]: Heat shock 70 kDa protein 1 (HSPA1A), gene 3303
In words: LTEA_HepaRG_HSPA1A: Life Technologies and Expression Analysis (LTEA) Assay for Heat shock 70 kDa protein 1 (HSPA1A) using HepaRG (AID 2283502). The method in brief:
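HSPA1A induction in human HepaRG liver cells is measured after 48 h of chemical treatment (100 uM maximum, 0.5% DMSO vehicle). Expression comes from qRT-PCR normalized to endogenous controls.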

Read-out in assay [10]: Hypoxia-inducible factor 1-alpha (Homo sapiens) (UniProt Q16665)
The assay can be described thus: LTEA_HepaRG_HIF1A: Life Technologies and Expression Analysis (LTEA) Assay for Hypoxia-inducible factor 1 (HIF1A) Trancription factor using HepaRG (AID 2283503).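 Also: HIF1A transcript by TaqMan qRT-PCR normalized to ACTB GAPDH and POLR2A.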 An outline of the steps: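 HepaRG, 48 h exposure, 8-pt half-log series from 100 uM, 0.5% DMSO vehicle, duplicates. Readout: HIF1A transcript by qRT-PCR (Fluidigm array), housekeeping-normalised. Bidirectional curve fit vs DMSO baseline.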

Read-out in assay [11]: 3-Hydroxy-3-Methylglutaryl-CoA Synthase 2 (HMGCS2), HMGCS2 (gene 3158)
In words: LTEA_HepaRG_HMGCS2: Life Technologies and Expression Analysis (LTEA) Assay for 3-Hydroxy-3-Methylglutaryl-CoA Synthase 2 (HMGCS2) using HepaRG (AID 2283504). An outline of the steps:
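HepaRG, plated 48 h then switched to serum-free induction media; cmpd 8-pt, max 100 uM, 1/2-log, 0.5% DMSO, n=2, 48 h. HMGCS2 mRNA by Fluidigm TaqMan qRT-PCR, ACTB/GAPDH/POLR2A norm; bidirectional fit vs DMSO.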

Read-out in a further assay: HGF (gene 3082)
In words: LTEA_HepaRG_HGF: Life Technologies and Expression Analysis (LTEA) Assay for Hepatocyte Growth Facto (HGF) using HepaRG (AID 2283505). The method in brief: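 Read-out is HGF transcript level by qRT-PCR, normalized to three housekeeping genes, fitted bidirectionally against 0.5% DMSO vehicle. Human HepaRG cells received test chemicals for 48 h at up to 100 uM.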

Read-out in assay [12]: Insulin Like Growth Factor 1 (IGF1), IGF1 (gene 3479)
In words: LTEA_HepaRG_IGF1: Life Technologies and Expression Analysis (LTEA) Assay for Insulin Like Growth Factor 1 (IGF1) using HepaRG (AID 2283506). An outline of the steps:
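Using human HepaRG liver cells, IGF1 transcript induction or suppression is measured 48 h after dosing across eight concentrations capped at 100 uM. Values derive from bidirectional concentration-response fitting with DMSO as baseline.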

Read-out in assay [13]: Intercellular Adhesion Molecule 1 (ICAM1), ICAM1 (gene 3383)
In words: LTEA_HepaRG_ICAM1: Life Technologies and Expression Analysis (LTEA) Assay for Intercellular Adhesion Molecule 1 (ICAM1) using HepaRG (AID 2283507). The method in brief: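 Readout is qRT-PCR mRNA level, normalized to three housekeeping genes and fitted bidirectionally against 0.5% DMSO vehicle. Human HepaRG cultures received compound for 48 h, top concentration 100 uM with half-log dilutions.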

Read-out in assay [14]: Insulin-like growth factor-binding protein 1 (IGFBP1), IGFBP1 (gene 3484)
In words: LTEA_HepaRG_IGFBP1: Life Technologies and Expression Analysis (LTEA) Assay for Insulin-like growth factor-binding protein 1 (IGFBP1) using HepaRG (AID 2283508). An outline of the steps:
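Thawed HepaRG cells are plated for 48 h, switched to serum-free induction medium, then dosed in duplicate for another 48 h (100 uM top, half-log steps). Lysates in RLT go to qRT-PCR, and gain or loss of signal is fitted relative to vehicle.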

Read-out in assay [15]: Interleukin 6 (IL6), IL6 (gene 3569)
The assay can be described thus: LTEA_HepaRG_IL6: Life Technologies and Expression Analysis (LTEA) Assay for Interleukin 6 (IL6) using HepaRG (AID 2283509). An outline of the steps: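 HepaRG cells exposed in duplicate for 48 h to eight half-log concentrations, top 100 uM, in 0.5% DMSO serum-free induction medium. mRNA measured by qRT-PCR, normalized to ACTB, GAPDH and POLR2A. Bidirectional fit versus DMSO.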

Read-out in assay [16]: Interleukin 6 Receptor (IL6R), IL6R (gene 3570)
The assay can be described thus: LTEA_HepaRG_IL6R: Life Technologies and Expression Analysis (LTEA) Assay for Interleukin 6 Receptor (IL6R) using HepaRG (AID 2283510). The method in brief:
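Concentration-response in human liver HepaRG cells: eight concentrations from 100 uM downward by half-logs, 48 h exposure, 0.5% DMSO vehicle. IL6R mRNA change measured by qRT-PCR and fitted in both directions relative to vehicle.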

Read-out in assay [17]: Potassium channel subfamily K member 1 (KCNK1), KCNK1 (gene 3775)
In words: LTEA_HepaRG_KCNK1: Life Technologies and Expression Analysis (LTEA) Assay for Potassium channel subfamily K member 1 (KCNK1) using HepaRG (AID 2283511). An outline of the steps:
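Differentiated HepaRG cells, 48 h exposure in serum-free induction medium with 0.5% DMSO; 8 concentrations, half-log from 100 uM, duplicate. KCNK1 mRNA by qRT-PCR, normalized to ACTB, GAPDH, POLR2A; bidirectional fit vs DMSO.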

Active and inactive are the calls of the source. The calls were made as follows: active = hit-call score of the fitted dose curve at least 0.9, where 1 is the maximum; inactive = score below 0.9.

Cytochrome P450 3A7 (Homo sapiens), sequence (P24462 whole entry, looked up): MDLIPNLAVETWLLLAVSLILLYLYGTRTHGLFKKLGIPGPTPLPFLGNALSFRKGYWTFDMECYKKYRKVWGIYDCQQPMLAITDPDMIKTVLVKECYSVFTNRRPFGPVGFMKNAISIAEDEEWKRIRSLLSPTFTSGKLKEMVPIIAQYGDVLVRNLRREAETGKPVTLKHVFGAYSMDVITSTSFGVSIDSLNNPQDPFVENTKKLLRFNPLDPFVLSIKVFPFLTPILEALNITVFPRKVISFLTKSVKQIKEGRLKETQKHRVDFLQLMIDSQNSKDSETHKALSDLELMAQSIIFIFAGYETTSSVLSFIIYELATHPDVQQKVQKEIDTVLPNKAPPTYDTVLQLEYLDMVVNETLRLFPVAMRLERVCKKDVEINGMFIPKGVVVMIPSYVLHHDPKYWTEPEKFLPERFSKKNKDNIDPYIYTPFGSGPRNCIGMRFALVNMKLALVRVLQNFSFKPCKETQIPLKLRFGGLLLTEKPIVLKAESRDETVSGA
Hypoxia-inducible factor 1-alpha (Homo sapiens), sequence (Q16665 whole entry, looked up): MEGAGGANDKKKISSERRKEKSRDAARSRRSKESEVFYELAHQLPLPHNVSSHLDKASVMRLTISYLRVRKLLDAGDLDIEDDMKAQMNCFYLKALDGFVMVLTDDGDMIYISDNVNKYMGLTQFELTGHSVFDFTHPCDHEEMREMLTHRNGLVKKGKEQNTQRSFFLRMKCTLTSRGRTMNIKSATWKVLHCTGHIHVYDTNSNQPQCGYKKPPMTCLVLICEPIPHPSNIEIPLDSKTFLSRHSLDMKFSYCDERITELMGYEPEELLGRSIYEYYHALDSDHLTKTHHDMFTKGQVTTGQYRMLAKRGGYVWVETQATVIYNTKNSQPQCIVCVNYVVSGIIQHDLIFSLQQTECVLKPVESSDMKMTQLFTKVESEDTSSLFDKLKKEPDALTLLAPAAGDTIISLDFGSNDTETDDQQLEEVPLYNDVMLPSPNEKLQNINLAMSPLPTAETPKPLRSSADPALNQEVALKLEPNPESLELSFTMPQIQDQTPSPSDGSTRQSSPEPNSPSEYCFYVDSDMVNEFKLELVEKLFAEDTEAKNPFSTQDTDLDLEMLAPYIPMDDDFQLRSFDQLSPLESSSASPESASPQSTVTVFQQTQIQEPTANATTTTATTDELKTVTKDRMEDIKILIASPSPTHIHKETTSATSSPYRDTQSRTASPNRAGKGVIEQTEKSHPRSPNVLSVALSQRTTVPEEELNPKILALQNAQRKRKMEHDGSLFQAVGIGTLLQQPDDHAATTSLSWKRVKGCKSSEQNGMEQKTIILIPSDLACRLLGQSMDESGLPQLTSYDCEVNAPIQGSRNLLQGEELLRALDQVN

Regarding `C[C@H]1[C@H](c2ccc(Cl)cc2)SC(=O)N1C(=O)NC1CCCCC1`, the AC50 was 61.6 µM (active) in assay [1]; 55.8 µM (active) in [2]; 47.1 µM (active) in assay [3]; 78.9 µM (active) in [4]; 67.4 µM (active) in assay [5]; 72.9 µM (active) in assay [6]. The AC50 in [7] was 73.5 µM (active); in assay [11] it was 38.2 µM (active); in assay [12], 40.1 µM (active); in [13], 81.3 µM (active); in assay [14], 75.4 µM (active); in assay [15], 77.7 µM (active). Besides, the result (in the assay with CYP3A5 (gene 1577); in assay [8]; in assay [9]; in assay [10]; in the assay with HGF (gene 3082); in assay [16]) was inactive. Also, the molecule was classed as inactive in assay [17].

In the case of `CNC(=O)CSP(=S)(OC)OC`, the result (in [1]; with CYP3A5 (gene 1577); in [2]; in assay [3]; in assay [4]; in assay [5]) was inactive. Also, the molecule was classed as inactive in assay [6], in assay [7], in assay [8], in [9], in assay [10] and in [11]. Besides, the call (in the assay with HGF (gene 3082); in assay [12]; in [13]; in [14]; in [15]; in assay [16]) was inactive. For the same molecule, the outcome in [17] was inactive.

Turning to `CCC(C)(C)C(=O)OC1=C(c2ccc(Cl)cc2Cl)C(=O)OC12CCCCC2`, the AC50 in assay [1] was 25.5 µM (active); in assay [11], 50 µM (active); in [12], 31.1 µM (active). The result (in the assay with CYP3A5 (gene 1577); in [2]; in assay [3]; in [4]; in [5]; in assay [6]) was inactive. Besides, the molecule was called inactive (in [7]; in assay [8]; in assay [9]; in assay [10]; in the assay with HGF (gene 3082); in [13]). Moreover, the molecule was classed as inactive in assay [14], in [15], in assay [16] and in [17].

Take `CNC(=O)Oc1ccccc1OC(C)C`: the AC50 in assay [1] is 1.52 µM (active). In addition, the result (in the assay with CYP3A5 (gene 1577); in assay [2]; in assay [3]; in [5]; in assay [6]; in assay [7]) was inactive. Also, the molecule was called inactive (in assay [8]; in assay [9]; in [10]; in assay [11]; with HGF (gene 3082); in [12]). Also, the molecule was classed as inactive in assay [13], in assay [14], in assay [15], in [16] and in assay [17].

In the case of `CC(C)OC(=O)Nc1cccc(Cl)c1`, the molecule was called inactive (in assay [1]; with CYP3A5 (gene 1577); in [2]; in assay [3]; in [4]; in [5]). In addition, the call in [6], in assay [7], in assay [8], in [9], in [10] and in assay [11] was inactive. The outcome (with HGF (gene 3082); in assay [12]; in assay [13]; in assay [14]; in assay [15]; in assay [16]) was inactive. For the same molecule, the outcome in assay [17] was inactive.

`O=C(O)CCCOc1ccc(Cl)cc1Cl`: the concentration at half-maximal activity (AC50) is 36.5 µM (active) with CYP3A5 (gene 1577) and 10.1 µM (active) in assay [2]. Also, the molecule was called inactive in [3], in assay [4], in [5], in assay [6], in assay [7] and in [8]. For the same molecule, the outcome (in [9]; in assay [10]; in [11]; with HGF (gene 3082); in assay [12]; in [13]) was inactive. The molecule was called inactive in assay [14], in assay [15], in [16] and in [17].

The term AC50 denotes the concentration at which the activity in the assay is half-maximal.
